Data as given in PubChem BioAssay (NCATS).
Inconclusive results are not listed. Calls of active or inactive are those of the source. The call rests on the fitted dose curve; in most records, active means well fitted curve in the direction sought with a large enough effect; inconclusive means small, poorly fitted or top-dose-only effect, or another doubt; inactive means no such curve, though single readings can be large; an effect the other way counts as inactive or inconclusive.

Tests used:
[1] = molecular target: Cellular tumor antigen p53 (Homo sapiens) (UniProt P04637); assay: Primary qHTS for small molecule compounds that upregulate eGFP-tagged delta133p53alpha (in N-terminal) cells. (AID 2060322); details: NCI-H358 eGFP-delta133p53alpha fluorescence, 24 h; activation: hits give high values;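 further: cells pre-induced with doxycycline then dosed without doxycycline; series mostly up to about 56 µM; 0% = DMSO vehicle and 100% = reference activator; nearly all actives have a fitted effect of over 75% in size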
Procedure, shortened: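 NCI-H358 cells pre-induced 24 h with 10 ng/ml doxycycline for eGFP-delta133p53alpha, plated dox-free and exposed 24 h at 37C to titrated compounds. Fixed, Hoechst-stained; gated GFP peak intensity by laser scanning cytometry, normalized to DMSO (0%) and 57.5 uM 5-azacytidine (100%).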

[2] = molecular target: Aldehyde dehydrogenase, mitochondrial (Homo sapiens) (UniProt P05091); assay: qHTS for Inhibitors of the Aldehyde Dehydrogenase Family (ALDH2) Primary screen (AID 2061308);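 further: plate controls were vehicle for no effect and reference inhibitor for full effect; nearly all actives have a fitted effect of over 55% in size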
[3] = molecular target: Retinaldehyde dehydrogenase 3 (Homo sapiens) (UniProt P47895); assay: qHTS for Inhibitors of the Aldehyde Dehydrogenase Family (ALDH1A3) Primary screen (AID 2061315);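 further: plate controls were DMSO vehicle for no effect and reference inhibitor for full effect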

Chain of Cellular tumor antigen p53 (Homo sapiens) (P04637 whole entry, looked up): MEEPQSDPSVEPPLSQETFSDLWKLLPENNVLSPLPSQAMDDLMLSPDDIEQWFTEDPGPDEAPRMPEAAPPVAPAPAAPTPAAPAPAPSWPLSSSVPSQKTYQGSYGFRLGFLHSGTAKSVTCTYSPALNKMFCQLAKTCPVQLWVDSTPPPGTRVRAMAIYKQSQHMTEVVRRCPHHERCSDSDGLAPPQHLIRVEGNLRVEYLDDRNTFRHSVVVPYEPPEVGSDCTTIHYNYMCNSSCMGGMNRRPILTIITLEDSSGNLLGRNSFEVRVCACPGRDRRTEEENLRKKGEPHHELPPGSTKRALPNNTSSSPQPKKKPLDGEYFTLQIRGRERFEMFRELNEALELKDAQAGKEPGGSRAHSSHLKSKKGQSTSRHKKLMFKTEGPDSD

Cc1cc(N2CCCCC2)nc2ccccc12
inactive: activation [1] 13.7% | Potency [2] | Potency [3]

CC1CCC2(C(=O)O)CCC3(C)C(=CCC4C5(C)CCC(O)C(C)(C(=O)O)C5CCC43C)C2C1(C)O (configuration not stated)
inactive: activation [1] -8.4% | Potency [2] | Potency [3]

COc1ccc(C2(CNC(=O)[C@](C)(Cc3c[nH]c4ccccc34)NC(=O)Nc3ccc([N+](=O)[O-])cc3)CCCCC2)nc1
inactive: activation [1] 12.9% | Potency [2] | Potency [3]

CC(C)C(O)(CO)CCO[C@@H]1O[C@H](CO[C@H]2OC[C@](O)(CO)[C@H]2O)[C@@H](O)[C@H](O)[C@H]1O (some centres not stated)
inactive: activation [1] -13% | Potency [2] | Potency [3]

CC1OC(OC2C(OC3C(O[C@H]4CC[C@@]5(C)C(CC[C@]6(C)C5CC=C5C7CC(C)(C)CC(O)[C@]7(C)CC[C@]56C)C4(C)C)OC(C(=O)O)C(O)C3O)OCC(O)C2O)C(O)C(O)C1O (some centres not stated)
inactive: activation [1] 3.57% | Potency [2] | Potency [3]

C=CC1(C)C=C2C(=O)OC(=O)C3=C(CCCC3(C)C)C2(O)CC1 (configuration not stated)
inactive: activation [1] -22.9% | Potency [2] | Potency [3]

O=C1Nc2ccc(O)cc2O[C@H]1O[C@@H]1O[C@H](CO)[C@@H](O)[C@H](O)[C@H]1O
inactive: activation [1] -16.8% | Potency [2] | Potency [3]

CC(=O)N1CCN(Cc2ccc([C@H](C)Nc3nccc(N4C(=O)OC[C@@H]4C(C)C)n3)cc2)CC1
inactive: activation [1] -16.1% | Potency [2] | Potency [3]

O=C(/C=C/c1ccc(O)cc1)OC1[C@H](O)CC(O)(C(=O)O)C[C@H]1O (some centres not stated)
inactive: activation [1] -0.763% | Potency [2] | Potency [3]
